This passage reports Potency and activity change, negative = inhibition results from PubChem BioAssay AID588342 (National Center for Advancing Translational Sciences (NCATS), 2011).

The campaign covered roughly 360,000 compounds. About 25,000 (6.9%) were called active. Not shown: some 9% with an inconclusive outcome. Calls follow the shape of the dose curve; as a rule, active = well fitted inhibition curve with a large enough effect; inconclusive = small, poorly fitted or top-dose-only effect; inactive = flat fitted curve, though single readings scatter. The list comes from a sample in which actives are over-represented; it also holds similar structures and randomly drawn compounds. Entries that show only a call come without a potency.
Potency is read from the fitted curve at half-maximal effect.

Chain of Luciferin 4-monooxygenase (Photinus pyralis) (P08659 whole entry, looked up): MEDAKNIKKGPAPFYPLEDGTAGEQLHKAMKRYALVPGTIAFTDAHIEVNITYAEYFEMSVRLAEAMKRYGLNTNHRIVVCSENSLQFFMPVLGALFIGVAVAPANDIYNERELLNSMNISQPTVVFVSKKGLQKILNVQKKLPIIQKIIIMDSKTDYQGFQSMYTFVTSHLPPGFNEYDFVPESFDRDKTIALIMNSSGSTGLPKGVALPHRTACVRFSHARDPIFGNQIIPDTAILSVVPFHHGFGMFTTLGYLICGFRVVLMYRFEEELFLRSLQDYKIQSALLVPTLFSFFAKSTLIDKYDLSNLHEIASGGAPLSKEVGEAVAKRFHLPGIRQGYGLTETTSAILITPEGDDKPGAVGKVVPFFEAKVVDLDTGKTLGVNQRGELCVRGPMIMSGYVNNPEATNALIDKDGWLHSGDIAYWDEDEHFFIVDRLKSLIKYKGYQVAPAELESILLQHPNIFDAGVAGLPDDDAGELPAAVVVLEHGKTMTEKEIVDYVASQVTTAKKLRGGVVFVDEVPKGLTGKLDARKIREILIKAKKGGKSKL

The assay has as its target Luciferin 4-monooxygenase (Photinus pyralis) (UniProt P08659). The experiment in a line: qHTS profiling assay for firefly luciferase inhibitor/activator using purifed enzyme and Km concentrations of substrates (counterscreen for miR-21 project). Also: nearly all actives have a fitted effect of over 55% in size. Conditions: purified FLuc, luminescence inhibition; series mostly up to 57.5 µM. Summed up:
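Purified P. pyralis luciferase (10nM final) with 10uM D-luciferin and 10uM ATP (Km levels) in 50mM Tris acetate pH 7.5, 10mM Mg acetate, 0.01% Tween-20, 0.05% BSA; qHTS 6-point titration, ~60 µM downward; luminescence read.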
In general terms: qHTS replaces the single test concentration by a dilution series.
Regarding `CCC(=O)N1CCc2cc(Br)cc(S(=O)(=O)NCc3ccc(Cl)cc3)c21`, the Potency entry is “inactive”. Take `Cc1cc(C(=O)CCl)c(C)n1CC1COc2ccccc2O1` (stereo not given): the Potency result is “inactive”.

For `N/C(=N\OC(=O)/C=C/c1ccccc1)c1ccc(Br)cc1`, the Potency entry was “inactive”. As for `COc1ccc(/C=C2\SC(=S)N(CC(=O)NNC(=O)c3ccncc3)C2=O)cc1`, the Potency is 5.36 µM (active). On to `Cc1ccc2[nH]c3c(=O)n(CC(=O)NC(C)C)ncc3c2c1`, for which the Potency result is “inactive”. On the same count and under the same terms, for `O=C(NCc1cccs1)C1CCN(S(=O)(=O)c2ccc(Cl)cc2)CC1` the value was “inactive”; for `COc1ccc(C(=O)C[n+]2ccc(N)c(C)c2C)cc1`, “inactive”.

Regarding `O=C(CSCc1c(F)cccc1Cl)NCC1CCCO1` (stereo not given), the Potency entry was “inactive”.

Turning to `CC(=O)c1ccc(NC(=O)c2ccc3c(Cl)c4c(nc3c2)CCCC4)cc1`, the Potency result is “inactive”. On the same count and under the same terms, for `O=C(CCc1ccccc1)Nc1cccc(-c2nnc(-c3ccco3)o2)c1` the value was “inactive”.

Regarding `COc1ccc2c(C)c(CCC(=O)NCc3ccc(OC)c(OC)c3)c(=O)oc2c1`, the Potency entry is “inactive”. On the same count and under the same terms, for `CC(C)Cc1cc(C(=O)NCCc2ccccc2)no1` the value was 10.7 µM (active); for `CC1C/C(=N/NC(=O)c2cccs2)CC(C)(C)C1` (stereo not given), “inactive”. Take `O=C(c1noc2c1CCCC2)N1CCc2ccccc2C1`: the Potency is 16.9 µM (active). As to `CC(=O)NCCC(=O)Nc1nc(C)c(Cc2ccc3c(c2)OCO3)s1`, the Potency result was “inactive”. Regarding `COc1cccc(C(=O)Nc2cc3c(cc2Br)OCCCO3)c1`, the Potency is 4.78 µM (active). As for `CCC[C@H]1CCCC/C=C\CCCC(=O)OCCN1C(=O)OC(C)(C)C`, the Potency entry is “inactive”.

Consider `CN(CC(=O)Nc1ccc(Cl)c(C(F)(F)F)c1)C(=O)CCC(=O)c1ccccc1`, for which the Potency entry is “inactive”. On to `COc1ccc(-n2nc(C(=O)NCC(=O)N3CCC(C(N)=O)CC3)c3ccccc3c2=O)cc1OC`, for which the Potency is 12 µM (active). Consider `Cc1ccc(S(=O)(=O)Nc2nc3ccccc3nc2N2CCc3ccccc3C2)cc1`, for which the Potency entry was “inactive”.

In the case of `O=C(CN1CCSCC1)N/N=C/c1ccc(Cl)cc1`, the Potency result is “inactive”. In the case of `CC1(C)O[C@@H]2[C@H](O1)[C@@H](CO)O[C@H]2n1c(N2CCCCC2)nc2c(N)ncnc21`, the Potency entry was “inactive”. For the compound `COCCn1c(SCC(=O)Nc2ccc3c(c2)CCC3)nc2ccccc2c1=O`, the Potency entry was “inactive”. Still for that read-out and setting: to `CCc1ccc(C(=O)COC(=O)c2ccco2)cc1` belongs 0.478 µM (active); to `COc1ccc(NC(=O)C(=O)NCc2ccco2)cc1`, “inactive”; to `O=S(=O)(NCC(c1ccco1)N1CCOCC1)c1cc(F)ccc1F` (stereo not given), “inactive”.

`COc1cccc(N(CC(=O)Nc2cccc(F)c2)S(C)(=O)=O)c1`: the Potency result was “inactive”.

`Cc1ccc(Cl)cc1NC(=O)CCS(=O)(=O)c1ccc(Br)s1`: the Potency entry was “inactive”.

In the case of `Cc1ccc(C)c(CSc2nc(-c3ccco3)nc3c2c(=O)n(C)c(=O)n3C)c1`, the Potency entry is “inactive”.

Consider `Cc1ccccc1NC(=O)CSc1nc2ccc(Nc3nc(N4CCOCC4)nc(N4CCOCC4)n3)cc2s1`, for which the Potency entry was “inactive”. As to `Cc1ccc(NC(=O)C(C)OC(=O)Cc2c[nH]c3ccccc23)cc1S(=O)(=O)N1CCOCC1` (stereo not given), the Potency result was “inactive”. For the compound `O=C(NC(=S)NC1CCCCC1)c1ccc(Cl)cc1`, the Potency result is “inactive”. As for `O=C(Cn1cnc2c(oc3ccccc32)c1=O)Nc1ccc(OC(F)(F)F)cc1`, the Potency result is “inactive”.

As to `CN1C(=O)c2ccc(NC(=O)C3CCCCC3)cc2C1=O`, the Potency entry was “inactive”. Take `CCc1ccc(NC(=O)Nc2ccncc2)cc1`: the Potency is 9.53 µM (active). Same read-out and setting: to `Cc1ccc(/C=C/C(=O)OCC(=O)NCc2ccc(Cl)cc2)o1` belongs “inactive”. For the compound `CCS(=O)(=O)N1CCc2cc(C(=O)N3CCN(c4ccccc4OC)CC3)ccc21`, the Potency result was “inactive”.

For the compound `COc1cc(/C=N\Nc2ccc([N+](=O)[O-])cn2)ccc1OCC(=O)O`, the Potency result is “inactive”. `CCc1cccc(-n2nnc(-c3nsc(NC(=O)c4ccc(C)cc4)n3)c2C)c1`: the Potency entry is “inactive”. With `Cc1ccc2nc(COc3cccc(NC(=O)c4ccccc4Cl)c3)cc(=O)n2c1`, the Potency was 10.7 µM (active). On the same count and under the same terms, to `CCOc1cccc(CNC(=O)c2ccc(N3CCCC3)c(NC(=O)Nc3ccccc3CC)c2)c1` belongs “inactive”; to `CCOc1ccc(S(=O)(=O)Nc2nc3cc(OC)ccc3s2)cc1`, “inactive”. On the same count and under the same terms, to `O=C(N/N=C/c1ccc(O)c(O)c1)C1c2ccccc2Oc2ccccc21` belongs “inactive”; to `CCCCN(C(=O)C(CCSC)N1C(=O)c2ccccc2C1=O)c1c(N)n(CCC)c(=O)[nH]c1=O` (stereo not given), “inactive”. Regarding `CCOc1ccc(CNC(=O)c2ccc3nc(CC)c(CC)nc3c2)cc1OC`, the Potency entry was “inactive”. Same read-out and setting: for `COc1ccccc1CNC(=O)CCn1c(=O)c2ccccc2n(CC(=O)Nc2ccc(Br)cc2F)c1=O` the value was “inactive”; for `COc1cc(C(=O)N(Cc2ccc(C(C)C)cc2)C2CCS(=O)(=O)C2)cc(OC)c1OC` (stereo not given), “inactive”. Still for that read-out and setting: for `Cc1cc(C)c(C#N)c(N2CCC(C(N)=O)CC2)n1` the value was “inactive”.

Consider `CCn1c(SCC(=O)Nc2ccc(S(=O)(=O)Nc3onc(C)c3C)cc2)nnc1-c1ccccc1`, for which the Potency entry is “inactive”. Turning to `Cn1cccc1C(=O)N1CCc2ccccc2C1`, the Potency entry is “inactive”. Consider `NC(CSC12CC3CC(CC(C3)C1)C2)C(=O)O` (stereo not given), for which the Potency result was “inactive”.

With `COC(=O)C1C(=O)c2c([nH]c(C(=O)OCCSC)c2C)CC1C` (stereo not given), the Potency is 7.57 µM (active). Consider `O=S(=O)(Nc1ccc2nc(-c3ccco3)[nH]c2c1)c1ccccc1`, for which the Potency is 12 µM (active). In the case of `CCC(C)NC(=O)CCCc1ccccc1` (stereo not given), the Potency entry is “inactive”. The same measure, in the same setting: to `COC(=O)[C@H](CC(C)C)NC(=O)N1CCCCC1C` (stereo not given in full) belongs “inactive”; to `CCOC(=O)N1CCN(S(=O)(=O)c2ccc3c(c2)C(C)C(=O)N3)CC1` (stereo not given), “inactive”; to `CC(=O)Nc1cccc(C(=O)OCC(=O)c2ccc3c(c2)OCO3)c1`, 0.135 µM (active).

As for `Cn1c(-c2ccc(F)cc2)cc2onc(-c3ccccc3Cl)c2c1=O`, the Potency is 2.13 µM (active). Same read-out and setting: for `CCOC(=O)C1CCCN(CC(=O)Nc2cc(C)c3c(=O)oc4ccccc4c3n2)C1` (stereo not given) the value was “inactive”; for `CC(=O)Nc1ccccc1Sc1ccc2c3c(cccc13)C(=O)N(c1ccc(C)cc1)C2=O`, “inactive”. For `O=C(Nc1ccccc1F)c1cc(S(=O)(=O)N2CCCCC2)cs1`, the activity change, negative = inhibition is 6.84% [at 2.3 µM] (inactive). As to `COc1ccc(-c2nc3nc(C)cc(C)n3c2Nc2c(C)cccc2C)cc1`, the Potency result is “inactive”. Regarding `CCOc1ccc(N(CC)S(=O)(=O)N2CCCC(C(=O)NCc3ccc(SC)cc3)C2)cc1` (stereo not given), the Potency entry was “inactive”. As for `COc1ccc(/C=N/Nc2ccccc2C(=O)O)cc1`, the Potency is 0.151 µM (active). Take `COc1ccc2c(c1)c(=O)c(C(=O)c1ccccc1)cn2CC(=O)Nc1ccc2c(c1)OCCO2`: the Potency entry is “inactive”.
